Assay results published in the supplement of paper PMC3334620.
The full ranking holds about 33,000 sequences; the median of “E-score (-0.5 to 0.5)” is about -0.036, and the highest 2% start at about 0.37. The full list was thinned out, with the highest values kept by preference.

Target: T1, Yer064c (UniProt P40041)
T1 sequence: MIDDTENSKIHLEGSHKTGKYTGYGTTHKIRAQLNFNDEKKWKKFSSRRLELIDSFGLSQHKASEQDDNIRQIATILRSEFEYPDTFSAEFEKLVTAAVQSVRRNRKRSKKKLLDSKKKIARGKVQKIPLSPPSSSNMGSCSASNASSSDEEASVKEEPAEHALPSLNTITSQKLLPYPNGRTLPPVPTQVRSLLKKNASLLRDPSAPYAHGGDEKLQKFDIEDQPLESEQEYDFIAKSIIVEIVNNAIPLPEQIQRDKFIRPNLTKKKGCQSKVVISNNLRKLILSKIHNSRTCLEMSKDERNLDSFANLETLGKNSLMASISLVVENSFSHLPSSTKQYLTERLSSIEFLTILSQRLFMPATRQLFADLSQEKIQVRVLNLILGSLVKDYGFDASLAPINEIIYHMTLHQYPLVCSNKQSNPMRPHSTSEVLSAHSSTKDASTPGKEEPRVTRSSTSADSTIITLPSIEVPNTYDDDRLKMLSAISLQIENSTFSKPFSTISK
Test: PBM E-score (8-mer binding enrichment) (E-score (-0.5 to 0.5)); higher = stronger / more preferred TF binding
Conditions: protein concentration: 200 nM; construct: GST-full length
Procedure, shortened: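 Full-length yeast transcription factors or their DNA-binding domains, GST-tagged and expressed with PURExpress, were applied at about 100-200 nM to universal all-10-mer Agilent arrays. These arrays had been made double-stranded by primer extension on fresh or once-stripped slides. Detection used fluorescent anti-GST, normalisation used masliner, and E-scores for ungapped eight-base words pooled with reverse complements came from the Universal PBM Analysis Suite.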

Sequence | PBM E-score
AGTCGTAA | 0.378
GGCAAGAC | -0.163
GACTAAAC | 0.435
CATCATCC | 0.0788
GCCATTCA | -0.0419
AAAGTCCT | 0.0605
CACTCGAC | -0.0515
GATTCGAA | 0.207
ACGCGACA | -0.128
GCAGTCCA | 0.123
CTTGGGAA | 0.0531
GGGTATAA | -0.108
GAGTCCTA | 0.399
AAGGATCC | -0.15
ACAATCAC | 0.351
AATTTAGT | 0.363
AATAGTCT | 0.297
AAGTGCAG | 0.0456
TAACAGTA | -0.019
CTAAGTAA | 0.204
GACTTAAA | 0.325
CCCGAGGG | -0.0969
AATAGTCA | 0.478
CAGAATCA | 0.349
GAGTCAAC | 0.474

Sequence | PBM E-score
ACGTTGAG | 0.0564
GAGTCGGC | 0.412
ACTCACCC | 0.401
AGAGTCGA | 0.291
CGTGAGTA | 0.323
ATAGTCCG | 0.316
AGTGATTG | 0.362
CGATTCCA | -0.102
CCCGGACC | -0.189
AAATCCCA | -0.203
CTCGACTA | 0.299
TCTAATAA | 0.115
GATTCAGA | 0.389
GGTCGTGA | -0.0505
CTCAAATC | 0.158
GCGCCATA | -0.26
TACTAAAA | -0.00832
GCGGAACA | 0.0307
CGTCAATA | -0.192
TTCAGCAA | -0.00768
CGGGAATC | 0.0615
CTATAGTA | 0.0624
CTGAATTA | 0.0399
AAGATTTA | 0.136
CTGGCGCC | -0.331

Sequence | PBM E-score
AAGTGACC | -0.00564
CCCTTTTA | -0.0873
AGTCATGG | 0.479
AGCGGTCA | -0.0499
GGGTCGAA | 0.0364
AAAGACTA | 0.392
AGTAGTCG | 0.381
ACTCAGCC | 0.335
GGCGAATA | -0.0639
ATAAAAAA | 0.112
CGAGTCAC | 0.477
ACACTCCG | -0.136
GGGCCGAA | -0.287
AATGATTG | 0.358
AGTCGATG | 0.249
ACGACTTG | 0.17
ACGACTTA | 0.276
AAAGTGAC | 0.305
AGTGAGTC | 0.474
TGCCAGCA | -0.0413
GAGCGTAA | 0.0724
GTGAATAA | 0.0323
CAGTCGGA | 0.118
CCTTAGTA | -0.0218
ATATCATA | 0.00064

Sequence | PBM E-score
ATAGTCGG | 0.256
GTAGTAAA | 0.107
CGGAATTA | -0.0336
GAGAAGCC | -0.201
CGCAAGGA | -0.167
TAGAGTAA | 0.0416
CAGTAGCC | -0.116
CTGAGTCC | 0.402
TAGAGTCA | 0.469
AAATCAGC | 0.227
ACCAGACT | 0.0775
CGAAATCA | 0.309
GGTCAGAA | -0.00031
ATTCTCTG | 0.0149
GGTCATAC | 0.123
GTAGTAAC | 0.0921
CTCGGTGA | 0.137
CACTACTC | 0.112
AATTGACT | 0.391
AAGGACTT | 0.0394
CCGAGTCG | 0.261
ACGATAAC | -0.0162
CCGGCAAG | -0.156
CGTCTTAA | -0.00451
AGGTCATG | 0.17

Sequence | PBM E-score
ATGATTTG | 0.299
CCTGCGCA | -0.352
AACTCACA | 0.259
TCCAGCCA | -0.198
GTACTCAA | 0.314
AATCAATC | 0.301
AGTCACCA | 0.469
CAAGACTA | 0.329
ACCTGCGG | -0.208
CTGAGTGC | -0.0835
AGGTAGTA | 0.0729
ATGGAGTG | -0.143
CATCACTC | 0.0183
AAGAGCCC | -0.196
GGACTACC | 0.284
TAATCACA | 0.419
GGAGACCA | -0.176
CAATCAGA | 0.208
ACCCCTTA | -0.00226
CGACTAAG | 0.399
AATCAGCT | 0.389
GGAATCAA | 0.257
CCGCGTTC | -0.274
ATTCGTGG | 0.186
GCCAACCC | -0.343

Sequence | PBM E-score
GAATCAGA | 0.402
CTTCTGCC | -0.225
ATTCACGC | 0.132
AAATGATT | 0.437
CTACTCAA | 0.162
AGACTTAA | 0.195
CAACTCCG | -0.12
CACTCACG | 0.112
CGATAGTA | 0.032
GGGATTCA | 0.147
ATGATTGG | 0.286
CCTTACAG | -0.2
GATAATCC | -0.0741
GTAAGTAA | 0.0006
CCCCCCAA | -0.315
ATCTCTAG | -0.0229
CGTGATCC | -0.251
AGACTAAA | 0.398
CAGAGTCC | 0.212
ATGAGCCA | 0.396
CACGACTA | 0.403
CTCGAGAC | 0.163
GTTGGTGA | 0.115
ATGAGTGG | 0.193
AGGGGGAT | -0.373

Sequence | PBM E-score
ATGATTGA | 0.423
ACCTGGTC | -0.12
CGAGAATC | 0.117
CTGTAAGC | -0.0285
AGGAGTTG | -0.0388
AAGTCACT | 0.399
GATAGTCA | 0.476
GAGGACTC | 0.387
GTTAATCA | 0.451
ACCTGACT | 0.44
AACAACAT | -0.0999
GATGAATA | 0.176
GAACAAGC | -0.357
ACTGAGTC | 0.477
CGTGCGTC | -0.13
GGTCACCA | 0.036
CCTGACAA | -0.124
CCGGTGAG | 0.0747
AATAATCC | 0.0648
CCGGCTGA | 0.165
CCTGAGTC | 0.461
ATTCTCTA | 0.0286
ATCAATCA | 0.381
